# Reference: PubChem BioAssay (EPA / NIEHS)
# The source made the active and inactive calls. How the source made its calls: active means hit-call score of the fitted dose curve at least 0.9, where 1 is the maximum; inactive means score below 0.9.
# Read-out: NAD(P)H dehydrogenase [quinone] 1 (NQO1), NQO1 (gene 1728)
# Test: LTEA_HepaRG_NQO1: Life Technologies and Expression Analysis (LTEA) Assay for NAD(P)H dehydrogenase [quinone] 1 (NQO1) using HepaRG (AID 2283526)
# Conditions: mRNA level, 48 h; actives raise or lower the signal
# Summary of the method: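 Differentiated human HepaRG cells in serum-free induction medium, dosed in duplicate for 48 h at 8 half-log concentrations up to 100 uM in 0.5% DMSO. NQO1 mRNA by qRT-PCR normalized to ACTB, GAPDH, POLR2A; bidirectional fit versus DMSO baseline.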
Compound,outcome,AC50
c1cc2ccc3cccc4ccc(c1)c2c34,inactive,
CCSC(=O)N(CC)C1CCCCC1,inactive,
CC(C)(c1ccccc1)c1ccc(O)cc1,inactive,
CCOP(=S)(OCC)SCSC(C)(C)C,inactive,
CCOC(=O)C(O)(c1ccc(Cl)cc1)c1ccc(Cl)cc1,inactive,
Nc1ccc(-c2ccc(N)cc2)cc1,inactive,
COS(=O)(=O)OC,inactive,
CCCCCCCCCC[N+](C)(C)CCCCCCCCCC,inactive,
O=C(O)C(F)(F)C(F)(F)C(F)(F)C(F)(F)C(F)(F)C(F)(F)C(F)(F)C(F)(F)C(F)(F)F,inactive,
Cc1cccc(C)c1N,inactive,
CCCCCCCCCc1ccc(O)cc1,inactive,
O=NN(c1ccccc1)c1ccccc1,inactive,
CCCCCCCCOC(=O)c1ccccc1C(=O)OCCCCCCCC,inactive,
Oc1ccc(C(c2ccc(O)cc2)(C(F)(F)F)C(F)(F)F)cc1,,78.9 µM (active)
O=C(O)C(F)(F)C(F)(F)C(F)(F)C(F)(F)C(F)(F)F,inactive,
NS(=O)(=O)C(F)(F)C(F)(F)C(F)(F)C(F)(F)C(F)(F)C(F)(F)C(F)(F)C(F)(F)F,,12.8 µM (active)
O=S(=O)(O)C(F)(F)C(F)(F)C(F)(F)C(F)(F)F,inactive,
CC1=C2C[C@H]3[C@@H](CC=C4C[C@@H](O)CC[C@@]43C)[C@@H]2CC[C@]12O[C@@H]1C[C@H](C)CN[C@H]1[C@H]2C,inactive,
CCC(C)(c1ccc(O)cc1)c1ccc(O)cc1,inactive,
CN(C)c1nc(=O)n(C2CCCCC2)c(=O)n1C,inactive,
Cc1ccccc1O,inactive,
